# An excerpt weighted towards active compounds, which were near 4.1% of everything screened.
# TIM10 inh: growth inhibitors of isogenic TIM10 control yeast, primary screen, counter-screen for tim10-1 yeast inhibitor project, luminescence, uHTS | S. cerevisiae TIM10 strain growth, BacTiter-Glo luminescence, 24 h | inhibition, % at 10 µM | actives 1.4% (n = 330,000);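 active = inhibition of 40% or more at the single tested concentration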;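 also: wild-type TIM10 isogenic control strain grown at permissive 25 °C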
# tim10-1 inh: growth inhibitors of tim10-1 mutant yeast, primary screen, luminescence, uHTS. S. cerevisiae tim10-1 ts strain growth, BacTiter-Glo, 24 h. inhibition, % at 20 µM. actives 2.2% (n = 330,000);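 active = inhibition of at least 40%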;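 also: mutant grown at 25 °C; 0% = DMSO wells with yeast and 100% = wells holding no yeast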
# NALP1 inh: NALP1 inflammasome inhibitors in reconstituted yeast, colorimetric, S. cerevisiae, triplicate retest. inhibition, % at 10 µM. actives 0.61% (n = 280,000). S. cerevisiae NALP1/ASC/caspase-1 growth, X-gal OD620, 72 h. AID 2071, 2009; in the data active = inhibition mostly above about 24%, no sharp cut-off; inactive = mostly below about 32%
# tim23-1 inh: growth inhibitors of tim23-1 mutant yeast, primary screen, luminescence, uHTS | AID 463212, 2010 | actives 1.3% (n = 330,000) | S. cerevisiae tim23-1 growth, BacTiter-Glo luminescence, 24 h | inhibition, % at 20 µM;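 active = growth inhibition of the mutant yeast at or above 50%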;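 also: temperature-sensitive mutant grown at 25 °C; plate controls were DMSO-treated mutant yeast for no effect and medium wells lacking yeast for full effect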
# NLRP3 yeast inh: NALP3 inflammasome inhibitors in reconstituted yeast, primary screen, luminescence, uHTS. Yeast reconstituted NLRP3/ASC/caspase-1, beta-gal luminescence, 24 h. inhibition, % at 10 µM. actives 0.39% (n = 330,000);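 active = inhibition of 50% or more; inactive = inhibition below 50%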;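 also: plate controls were induced DMSO wells for no effect and uninduced yeast grown without galactose for full effect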
# PfHsp90 set2: growth inhibition of PfHsp90-expressing yeast, primary screen, antimalarial PfHsp90 inhibitor project, S. cerevisiae, BacTiter-Glo luminescence, single point, set 2 | BacTiter-Glo ATP, 48 h; yeast lacking PDR1 and PDR3 efflux regulators | inhibition, % at 9.4 µM | actives 0.32% (n = 310,000) | AID 504621, 2011;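 active = every replicate shows inhibition above about 80%, whatever the replicate mean, limit read from the data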;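 also: 0% = DMSO neutral controls and 100% = 20 µM radicicol positive controls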
# tim23-1 confirm: tim23-1 mutant yeast growth inhibitors, confirmation, luminescence, single concentration; shares compounds with tim23-1 inh; S. cerevisiae tim23-1 growth, BacTiter-Glo luminescence, 24 h; inhibition, % at 20 µM; actives 83% (n = 4,400);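 active = inhibition above about 39% in either of two replicate wells at 20 µM, limit read from the data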;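 also: temperature-sensitive tim23-1 mutant grown at 25 °C; 0% = DMSO wells with yeast and 100% = medium wells without yeast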
# * marks the source's active call; other numbers are inactive results; x = no result shown.
SMILES,TIM10 inh,tim10-1 inh,NALP1 inh,tim23-1 inh,NLRP3 yeast inh,PfHsp90 set2,tim23-1 confirm
COc1ccccc1NC(=S)NCCSc1ccc(Cl)cc1,40,33,17,54*,7,-1,50*
O=C(NC(=S)Nc1ccccn1)c1ccccc1,15,28,-3,50*,26,26,28
N#CCSc1ccccc1NC(=O)COC(=O)Cc1c[nH]c2ccccc12,3,9,x,10,4,21,x
Cc1ccc(C2=Nc3ccccc3N(C(=O)c3ccccc3)C(C)C2)cc1 (stereo not given),33,39,17,52*,8,24,41*
Cc1nc2ccccc2c(=O)n1/N=C/c1ccccc1O,20,-8,-14,26,10,2,x
Cc1cc(C)c(C(CC(=O)c2cccs2)C(C#N)C#N)c(C)c1 (stereo not given),29,31,25,52*,10,19,37
FC(F)(F)c1cc(CCN2CCNC[C@@H]2CC2CCCCC2)cc(C(F)(F)F)c1,11,-10,x,65*,32,10,48*
CC(C)COC(=O)NCC12C=CC(O1)C1C(=O)N(c3ccc(Cl)cc3)C(=O)C12 (stereo not given),14,34,3,18,14,x,x
O=C(NCc1ccccc1)C(c1ccccc1)N(C(=O)c1csnn1)C1CCCC1 (stereo not given),17,-1,4,13,17,6,x
CC12CN3CC(C)(CN(C1)C3c1ccc(Br)cc1O)C2 (stereo not given),12,32,2,51*,8,1,45*
Cc1cccc(C(=O)NNC(=O)c2c(O)c3ccccc3n(C)c2=O)c1,15,0,1,67*,x,-24,21
COc1cc(C=O)c(Br)cc1OCc1ccc(C)cc1,39,13,4,65*,-25,-111,57*
Cc1ccc(OCCCN2C(=O)C(=O)c3cccc(C)c32)cc1,18,26,-2,53*,19,21,62*
O=C1NC2(c3ccccc3)NC(=O)NC2(c2ccccc2)N1 (stereo not given),x,x,x,x,x,-64,x
Cn1cccc1-c1nc2ccc(NC(=O)c3cccs3)cc2[nH]1,24,1,-1,56*,11,-6,48*
CN1CCN(C(=O)CCN2C(=O)/C(=C\c3ccc(Cl)cc3)SC2=S)CC1,18,34,27,31,15,-24,x
COC(=O)C1=C(Nc2ccccc2NS(=O)(=O)c2ccc(C(F)(F)F)cc2Cl)CSC1,34,38,x,54*,16,-7,52*
O=C(COc1ccccc1Cl)N1CCN(c2ccc([N+](=O)[O-])c(N3CCCCC3)c2)CC1,19,22,24,38,17,-4,x
O=C(NC(=S)NC1CCS(=O)(=O)C1)c1ccccc1 (stereo not given),0,-3,4,-11,6,-1,x
Cc1cc(C(=O)NNC(=O)Cc2ccc(Cl)c(Cl)c2)c(C)o1,-17,-28,x,9,23,-10,x
CCCc1ccc2oc(C(=O)N3CCN(c4cnccn4)CC3)c(C)c2c1,20,34,14,26,1,-4,x
COc1ccc(C2/C=C\CN(CC(C)C)CC(=O)N2Cc2cccc(F)c2)cc1 (stereo not given),10,20,x,50*,x,-12,39*
O=C1[C@H]2CCC=C[C@H]2[C@H](c2cccc(Br)c2)N1Cc1ccccc1,37,31,x,58*,x,-49,53*
Oc1ccc(Br)cc1C=Nc1ccc2c3c(cccc13)CC2,21,21,1,64*,13,32,60*
N/C(Cc1ccc(Cl)c(Cl)c1)=N\OC(=O)c1ccc(Br)o1,-12,40,-2,77*,4,95*,80*
